Records with an inconclusive call do not appear. Where a call stands in place of a potency, no number is given. Calls of active or inactive are those of the source. Calls follow the shape of the dose curve; as a rule, active = well fitted cell-killing curve with a large enough effect; inconclusive = small, poorly fitted or top-dose-only effect; inactive = flat fitted curve, though single readings scatter.
assay: Cellular viability qHTS for adrenocortical cancer (ACC) cell line NCI-H295R (AID 1963990); conditions: CellTiter-Glo ATP luminescence, 48 h; series mostly up to 46.1 µM; also: nearly all actives have a fitted effect of over 60% in size
From the text: PI: Naris Nilubol, MD Surgical Oncology Program, National Cancer Institute (NCI) National Institute of Health (NIH), Bethesda, Maryland Adrenocortical cancer (ACC) is a rare malignancy with poor survival outcomes and few treatment options. Currently, mitotane is the only FDA-approved therapy for ACC. Although adjuvant radiation therapy is rarely utilized, it has the potential to improve survival in select cases. Through a quantitative high-throughput drug screen (qHTS), we identified auranofin (AF), a thioredoxin reductase (TXNRD) inhibitor, as a promising candidate drug. This study aims to evaluate whether AF can enhance the efficacy of radiation therapy in the treatment of ACC. Two human ACC cell lines, SW-13 and NCI-H295R, were screened using the National Center for Advancing Translational Sciences (NCATS) Pharmaceutical Collection (NPC) and the Mechanism Interrogation PlatE (MIPE) library (~4,991 compounds). CellTiter-Glo (Cat # G7570, Promega, Madison, WI) was utilized to measure cell viability. Described herein are the results of the corresponding viability assay.
PROTOCOL TABLE (as described by Inglese J, Shamu CE and Guy RK. 2007) SEQUENCE No. (e.g., 1, 2, 3, etc.); […] (e.g., Cells, Incubation, Reagent, etc.); VALUE; DESCRIPTION. 1; Cells; 5 uL; white, solid-bottom, 1536-well tissue-culture treated plates. 2; Time; overnight culture at 37C with 5% CO2. 3; Compounds and control; 23 nL; Kalypsis pin tool (Wako USA) equipped with a 1536-well pin head to transfer to the assay plates. 4; Time; 48 hours; 37C with 5% CO2. 5; Reagent; 4 uL; CellTiter-Glo luminescent substrate mix. 6; Time; 20 min at room temperature. 7; Detection; Luminescence; ViewLux plate reader NOTES (numbers refer to Sequence numbers above) 1. NCI-H295R cells were harvested from a T175 flask and resuspended in ITS-supplemented DMEM serum-free medium at a concentration of 300 000 cells/mL. Then 5 uL of resuspended cells were dispensed into each well of white, solid-bottom, 1536-well tissue-culture-treated plates using a multidrop combi dispenser. The plates were covered with stainless steel gasket lids. 2-3. The plates were cultured overnight at 37C with 5% CO2. Twenty-three nL of compounds (eight selected concentrations from the NPC / MIPE) or positive control (10 mM stock of bortezomib) in DMSO was transferred to each well of the assay plate using a pin tool (Kalypsys, San Diego, CA, USA). The final concentration of the compounds in the 5 uL assay volume ranged from 0.5 nM to 46 uM. 4-6. After 48 hours of incubation at 37C and 5% CO2, 4 uL of CellTilter-Glo luminescent substrate mix (Promega, Madison, WI, USA) was added to each well. Then the plates were incubated for 20 minutes at room temperature. 7. After incubation, luminescence was measured using a ViewLux plate reader (PerkinElmer, Waltham, MA, USA) with a clear filter was used to measure the number of metabolically competent cells. To determine compound activity in the qHTS assay, the titration-response data for each sample was plotted and modeled by a four-parameter logistic fit yielding IC50 and efficacy (maximal response) values. Raw plate reads for each titration point were normalized relative to positive control ([…], 100% inhibition) and DMSO-only wells (basal, 0%). REFERENCES: Inglese J, Shamu CE and Guy RK, Reporting data from high throughput screening of small molecule libraries, Nature Chemical Biology, 2007, 3(8): 438-441. doi.org/10.1038/nchembio0807-438.

| Compound | Potency |
| --- | --- |
| COc1ccc(C(=O)N2CCN(C(=O)/C=C/c3ccc(Br)cc3)CC2)cc1 | inactive |
| NCCCC(O)(P(=O)(O)O)P(=O)(O)O | inactive |
| O=c1[nH]c(-c2ccc(C(F)(F)F)cc2)nc2c1CSCC2 | inactive |
| CSc1ccc2c(c1)N(CCC1CCCCN1C)c1ccccc1S2 (stereo not given) | 4.61 µM (active) |
| CC(Oc1c(Cl)cccc1Cl)C1=NCCN1 (stereo not given) | inactive |
| O=C1CCC[C@@H]2[C@H]3CCC[N+]4([O-])CCC[C@@H](CN12)[C@@H]34 (stereo not given in full) | inactive |
| NC(N)=NC(=O)Cc1c(Cl)cccc1Cl | inactive |
| CC1=NN(c2ccccc2)C(=O)C1 | inactive |
| C[C@@H](Oc1cc(-c2cnn(C3CCNCC3)c2)cnc1N)c1c(Cl)ccc(F)c1Cl | 3.16 µM (active) |
| C[C@@H]1COC(Nc2ccc3ncnc(Nc4ccc(OCc5nccs5)c(Cl)c4)c3c2)=N1 | 28.2 µM (active) |
| CC(C)(C)c1cc(NC(=O)Nc2ccc(-c3cn4c(n3)sc3cc(OCCN5CCOCC5)ccc34)cc2)no1 | inactive |
| CCOc1ccc(NC(=O)CC(C)O)cc1 (stereo not given) | inactive |
| CC(=O)OCC(CCn1cnc2cnc(N)nc21)COC(C)=O | inactive |
| CC1=C(C(=O)O)N2C(=O)[C@@H](NC(=O)[C@H](N)c3ccc(O)cc3)[C@H]2SC1 | inactive |
| CC(C)(C)NCC(O)c1ccc(O)c(CO)c1 (stereo not given) | inactive |
| O=C1NC(=O)/C(=C/c2ccc3nccc(-c4ccncc4)c3c2)S1 | 0.631 µM (active) |
| CO[C@H]1/C=C\C=C(\C)C(=O)NC2=CC(=O)C(NCCN(C)C)=C(C[C@@H](C)C[C@H](OC)[C@H](O)[C@@H](C)/C=C(/C)[C@@H]1OC(N)=O)C2=O | 2 µM (active) |
| CCC1C(=O)OCC1Cc1cncn1C (stereo not given) | inactive |
| O=c1cc(N2CCOCC2)oc2c(-c3cccc4c3sc3ccccc34)cccc12 | 12.6 µM (active) |
| CO/N=C(/C(=O)N[C@@H]1C(=O)N2C(C(=O)OCOC(=O)C(C)(C)C)=C(C)CS[C@H]12)c1csc(N)n1 | inactive |

| Compound | Potency |
| --- | --- |
| CCN1CC(CCN2CCOCC2)C(c2ccccc2)(c2ccccc2)C1=O (stereo not given) | inactive |
| Nc1ncnc2c1c(-c1cccc(OCc3ccccc3)c1)cn2C1CC(CN2CCCC2)C1 (stereo not given) | 2.24 µM (active) |
| COc1cc(C(=S)N2CCOCC2)ccc1O | inactive |
| COc1ccc(CNC(=O)c2cc(-c3cncc(Cl)c3)cnc2-c2ccccn2)nc1OC | inactive |
| O=C(NCC(O)CO)c1c(I)c(C(=O)NCC(O)CO)c(I)c(N(CCO)C(=O)CO)c1I (stereo not given) | inactive |
| Oc1c(Br)cc(Br)c2cccnc12 | 1.64 µM (active) |
| O=c1[nH]c(=O)n([C@H]2C[C@H](O)[C@@H](CO)O2)cc1Br | inactive |
| CCCCC(CC)COC(=O)c1ccccc1C(=O)O (stereo not given) | inactive |
| CN(C)CCCOc1ccc(-c2ccc3ncc4c(c3c2)n(C2CCOCC2)c(=O)n4C)cn1 | 1.8 µM (active) |
| CC(C)C(=O)Nc1ncc(-c2cc(C(F)F)nn2-c2c(Cl)cccc2Cl)s1 | 22.4 µM (active) |
| Cc1nc(NC(=O)N2CCCC2C(N)=O)sc1-c1ccnc(C(C)(C)C(F)(F)F)c1 (stereo not given) | 12.6 µM (active) |
| Cc1cnc(Nc2cccc(CN3CCOCC3)c2)nc1Nc1cccc(S(=O)(=O)NC(C)(C)C)c1 | inactive |
| CNCC[C@H](Oc1cccc2ccccc12)c1cccs1 | 18.4 µM (active) |
| CCOCC(O)COc1ccc(NC(=O)CC[S+](C)C)cc1 (stereo not given) | inactive |
| C[C@@H]1COCCN1c1cc(C2(S(C)(=N)=O)CC2)nc(-c2ccnc3[nH]ccc23)n1 (stereo not given in full) | 3.98 µM (active) |
| O=C1CCc2ccc(OCCCCN3CCN(c4cccc(Cl)c4Cl)CC3)cc2N1 | inactive |
| Cc1cc(O)c(-c2ccc([C@@H](C)CN(C)C)cc2)c2c1[nH]c(=O)c1sccc12 | 0.251 µM (active) |
| Cc1oncc1C(=O)Nc1ccc(C(F)(F)F)cc1 | inactive |
| NS(=O)(=O)c1ccc(NC2=CC(=O)c3ccccc3C2=O)cc1 | 3.98 µM (active) |
| CC(=O)OC[C@H]1O[C@@H](OC(C)=O)[C@H](OC(C)=O)[C@@H]1OC(C)=O | inactive |
